Results with a measured potency or affinity are listed apart. The source made the active and inactive calls.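 Rule for the calls: active = every repeat run showing a signal drop whose fitted half-maximal concentration is at most twice the top tested concentration; inconclusive = repeat runs disagree, or flat partial drop, or poor fit; inactive = the rest.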
Assay: general mammalian cell viability loss – activator set, cherry-pick, cytotoxicity control for miR-122 modulator project, dose response (AID 720690)

Row | SMILES | outcome
1 | CC(C)NC(=O)N(C)C[C@H]1Oc2cc(C#C[C@H](C)O)ccc2S(=O)(=O)N([C@@H](C)CO)C[C@H]1C | inactive
2 | O=C(C1CCOCC1)N1[C@H](CO)[C@H]2c3ccccc3NC[C@H]21 | inactive
3 | COCC(=O)N(C)C[C@H]1Oc2cc(-c3ccc(C#N)cc3)ccc2S(=O)(=O)N([C@@H](C)CO)C[C@H]1C | inactive
4 | CCCNC(=O)C[C@H]1CC[C@H]2[C@@H](COc3ccc(NC(=O)c4cc(F)cc(F)c4)cc3C(=O)N2C)O1 | inactive
5 | COC(=O)C[C@H]1CC[C@@H]2[C@@H](COc3ccc(NC(=O)c4ccc(F)c(F)c4)cc3C(=O)N2C)O1 | inactive
6 | COc1ccc2[nH]c(=O)c(COC(=O)c3ccco3)cc2c1 | inactive
7 | COc1ccc(-c2c(C(C)=O)c(C)nc3sc4c(c23)NC(c2ccccc2)NC4=O)cc1 (stereo unspecified) | inactive
8 | Cc1nnc(NC(=O)CSc2nc(C(C)C)nc3sc(C)c(C)c23)s1 | inactive
9 | COC(=O)C[C@@H]1CC[C@@H]2[C@H](COc3ccc(NC(=O)c4cc(F)cc(F)c4)cc3C(=O)N2C)O1 | inactive
10 | O=C(Nc1ccccc1)N1C[C@@H]2[C@H](c3ccccc31)[C@H](CO)N2Cc1cocn1 | inactive
11 | CC(C)C#Cc1ccc2c(c1)O[C@H](CN(C)C(=O)c1ccncc1)[C@H](C)CN([C@H](C)CO)S2(=O)=O | inactive
12 | O=C(CC(F)(F)F)N1C[C@@H]2[C@H](c3ccccc31)[C@@H](CO)N2C(=O)C1CCCC1 | inactive
13 | NS(=O)(=O)c1ccc(Nc2nc(-c3cccnc3)cs2)cc1 | inactive
14 | COCCNC(=O)C[C@H]1CC[C@@H]2[C@H](COc3ccc(NC(=O)c4cnccn4)cc3C(=O)N2C)O1 | inactive
15 | Cc1cccc(NC(=O)Nc2ccc3c(c2)C(=O)N(C)[C@H]2CC[C@H](CC(=O)O)O[C@H]2CO3)c1 | inactive
16 | Cc1cc(C(C)(C)C)cc(S(=O)(=O)NCCc2ccncc2)c1C | inactive
17 | CCC(=O)N1[C@H](CO)[C@H](c2ccccc2)[C@H]1CNC(=O)CN1CCOCC1 | inactive
18 | C/C=C/c1ccc2c(c1)O[C@H](CN(C)C(=O)Cc1cccnc1)[C@H](C)CN([C@H](C)CO)S2(=O)=O | inactive

Row | SMILES | outcome
19 | CC(=O)N1[C@H](CO)[C@H](c2ccccc2)[C@@H]1CN(C(=O)c1ccc(F)cc1)C(C)C | inactive
20 | CCS(=O)(=O)Nc1ccc2c(c1)C(=O)N(C)[C@H]1CC[C@H](CC(=O)NCCCN3CCOCC3)O[C@H]1CO2 | inactive
21 | O=S(=O)(Nc1nccs1)c1ccc(NS(=O)(=O)c2cccs2)cc1 | inactive
22 | CCCNC(=O)N1[C@H](CNC(=O)c2ccc(F)cc2)[C@H](c2ccccc2)[C@@H]1CO | inactive
23 | O=C(Nc1ncc(Cc2cccc(C(F)(F)F)c2)s1)c1ccc(-c2cccc([N+](=O)[O-])c2)o1 | inactive
24 | COCC(=O)N(C[C@@H]1[C@@H](c2ccccc2)[C@@H](CO)N1C(=O)NC(C)C)C(C)C | inactive
25 | O=CN1CCN(C(=O)c2ccccc2F)CC1 | inactive
26 | CC(=O)c1cccc(S(=O)(=O)NCC2CCCCC2)c1 | inactive
27 | COc1ccc(C#Cc2ccc3c(c2)O[C@H](CN(C)C(=O)CN2CCOCC2)[C@H](C)CN([C@H](C)CO)S3(=O)=O)cc1 | inactive
28 | CCNC(=O)C[C@@H]1CC[C@@H]2[C@@H](COc3ccc(NC(=O)C4CCCCC4)cc3C(=O)N2C)O1 | inactive
29 | CNC(=O)C[C@H]1CC[C@@H]2[C@@H](COc3ccc(NC(=O)Nc4ccc(Cl)cc4)cc3C(=O)N2C)O1 | inactive
30 | CN1C(=O)c2cc(NC(=O)c3cccc(F)c3)ccc2OC[C@H]2O[C@H](CC(=O)O)CC[C@H]21 | inactive
31 | N#Cc1cccc(NC(=O)Nc2cccs2)c1 | inactive
32 | CCC(=O)NC[C@@H]1[C@@H](c2ccc(C3=CCCC3)cc2)[C@@H](CO)N1C(C)=O | inactive
33 | CN1C(=O)c2cc(NC(=O)Nc3ccc(Cl)cc3)ccc2OC[C@@H]2O[C@@H](CC(=O)NCCN3CCCCC3)CC[C@H]21 | inactive
34 | OC[C@H]1[C@@H](c2ccccc2)[C@@H](CNCC2CCC2)N1CC1CC1 | inactive
35 | COC(=O)C[C@@H]1CC[C@@H]2[C@@H](COc3ccc(NC(=O)c4cc(F)cc(F)c4)cc3C(=O)N2C)O1 | inactive
36 | C[C@@H]1CN([C@@H](C)CO)C(=O)c2cc(NC(=O)Nc3cccc4ccccc34)ccc2O[C@@H](C)CCCCO[C@H]1CN(C)CC1CCCCC1 | inactive

Reference: PubChem BioAssay AID720690 (Broad Institute, 2013)
